Inconclusive results are not listed. Active and inactive are the calls of the source. Rule for the calls, unless noted: active = hit-call score of the fitted dose curve at least 0.9, where 1 is the maximum; inactive = score below 0.9.
How the values were obtained:
[1] = ACEA_ER_80hr: ACEA Biosciences xCELLigence Real-Time Cell Analysis on Estrogen Receptor Agonism for Proliferation (AID 2282667; active = hit-call score of the fitted dose curve at least 0.9, where 1 is the maximum); conditions: T47D proliferation, impedance (xCELLigence), 80 h
Summary of the method: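 Cell-growth kinetics were measured by impedance in T47D cells treated continuously with compound (top 100 uM final, 1:4 steps, 8 points). Activity at 80 h was scored as signal gain over the DMSO baseline.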

[2] = ATG_CRE_CIS: Attagene CIS-FACTORIAL HepG2 Assay for human cAMP Responsive Element (CRE) binding protein 3 (AID 2282926); conditions: HepG2 CRE cis-reporter, Attagene multiplexed mRNA; actives raise or lower the signal
Summary of the method: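 Cells carrying cis-regulated reporter constructs respond through their own endogenous factors. After 24 h treatment, RNA is reverse-transcribed, amplified, labelled and sized by capillary electrophoresis; up- and down-regulation are both scored against vehicle.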

[3] = target: CCAAT/enhancer-binding protein beta (Homo sapiens) (UniProt P17676); assay: ATG_C_EBP_CIS: Attagene CIS-FACTORIAL HepG2 Assay for human CCAAT/Enhancer Binding Protein (C/EBP) beta (AID 2282927); conditions: HepG2 Attagene cis-factorial transcription factor reporter; actives raise or lower the signal
Summary of the method: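 Transiently transfected HepG2 (MRTU library, endogenous TF-driven promoters); 24 h dosing; total RNA → oligo(dT) RT → PCR → 6-FAM primer extension → HpaI digest → CE; fit bidirectionally vs DMSO.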

[4] = ATG_CMV_CIS: Attagene CIS-FACTORIAL HepG2 Assay for human CMV (Internal Marker) (AID 2282928); conditions: HepG2 CMV promoter reporter, transcription factor profiling; actives raise or lower the signal;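 note: endpoint acts as a background internal control marker rather than a target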
Summary of the method: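 Bidirectional fits against DMSO are applied to reporter mRNA, read by RT-PCR with capillary electrophoresis, from HepG2 cells exposed 24 h. The endpoint serves as an internal CMV background marker within the cis-factorial reporter panel.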

[5] = target: Aryl hydrocarbon receptor (Homo sapiens) (UniProt P35869); assay: ATG_Ahr_CIS: Attagene CIS-FACTORIAL HepG2 Assay for human Aryl Hydrocarbon Receptor (Ahr) (AID 2282930); conditions: HepG2 AhR cis-factorial reporter transcription; actives raise or lower the signal
Summary of the method: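 Read-out: reporter mRNA quantified by RT-PCR with fluorescent primer extension and capillary electrophoresis. Human HepG2 liver cells carried transfected cis-promoter reporter units and were exposed to chemical for 24 h; gain or loss fitted relative to DMSO.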

[6] = ATG_AP_1_CIS: Attagene CIS-FACTORIAL HepG2 Assay for human Activator Protein 1 (AP-1) (AID 2282931); conditions: HepG2 Attagene cis-factorial AP-1 reporter mRNA; actives raise or lower the signal
Summary of the method: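 Fluorescence of labelled PCR fragments separated by capillary electrophoresis gives reporter mRNA levels. HepG2 with transfected cis-regulated reporter units, 24 h exposure; DMSO serves as baseline for bidirectional curve fits.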

[7] = ATG_AP_2_CIS: Attagene CIS-FACTORIAL HepG2 Assay for human Activator Protein 2 (AP-2) (AID 2282932); conditions: HepG2 AP-2 cis-reporter, Attagene transcription factor profiling; actives raise or lower the signal
Summary of the method: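 Read-out: fluorescent reporter mRNA via RT-PCR and capillary electrophoresis, 24 h post-dose in transiently transfected HepG2. Endogenous factors drive cis-promoter reporters; gain or loss of signal fitted bidirectionally against DMSO.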

[8] = ATG_BRE_CIS: Attagene CIS-FACTORIAL HepG2 Assay for human Bone Morphogenetic Protein (BMP) Response Element (BRE) (AID 2282933); conditions: HepG2 BMP response element reporter, Attagene transcription factor profiling; actives raise or lower the signal
Summary of the method: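 Fluorescence-labelled reporter cDNA fragments, separated by capillary electrophoresis, gave the signal for this component of a 52-readout multiplex. HepG2 cells were transfected, exposed to chemicals for 24 h, and compared with DMSO using bidirectional fitting.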

[9] = target: Retinoic acid receptor alpha (Homo sapiens) (UniProt P10276); assay: ATG_DR5_RAR_CIS: Attagene CIS-FACTORIAL HepG2 Assay for human Retinoic Acid Receptor Alpha (RARE), DR5 submotif (AID 2282934); conditions: HepG2 Attagene cis-factorial RARE DR5 reporter, mRNA; actives raise or lower the signal
Summary of the method: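 Read-out: DR5-driven reporter transcript measured by RT-PCR, 6-FAM primer extension, HpaI digest and capillary electrophoresis. Human HepG2 liver cells carry transiently transfected cis-element reporter constructs; dosing lasts 24 h. Gain or loss of signal fitted against DMSO baseline.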

[10] = target: Transcription factor E2F1 (Homo sapiens) (UniProt Q01094); assay: ATG_E2F_CIS: Attagene CIS-FACTORIAL HepG2 Assay for human E2F Transcription Factor 1 (AID 2282935); conditions: HepG2 Attagene cis-reporter, E2F reporter RNA transcripts; actives raise or lower the signal
Summary of the method: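 Transient MRTU transfection of HepG2; 24 h compound exposure; RNA → oligo(dT) RT → PCR → FAM label → HpaI cut → CE fluorescence. Gain/loss of signal fit against DMSO.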

[11] = ATG_E_Box_CIS: Attagene CIS-FACTORIAL HepG2 Assay for human Enhancer Box (E-box) (AID 2282936); conditions: HepG2 E-box cis-reporter transcription, actives raise or lower the signal
Summary of the method: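 Transiently transfected HepG2, endogenous TF-driven reporters, 24 h dosing. Readout: RT-PCR plus capillary electrophoresis of fluorescent reporter fragments. Gain or loss of signal fitted bidirectionally against DMSO baseline.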

[12] = ATG_M_61_CIS: Attagene CIS-FACTORIAL HepG2 Assay for M61 Transcription Factor (Internal Marker) (AID 2282937); conditions: HepG2 Attagene CIS-FACTORIAL M61 internal marker reporter; actives raise or lower the signal
Summary of the method: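 This endpoint serves as an internal background control within a multiplexed HepG2 cis-reporter panel. Cells are exposed for 24 h; reporter mRNA is amplified, fluorescently labelled and sized by capillary electrophoresis, with DMSO as negative control.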

[13] = ATG_EGR_CIS: Attagene CIS-FACTORIAL HepG2 Assay for human Early Growth Response 1 (EGR1) (AID 2282938); conditions: HepG2 Attagene CIS-FACTORIAL EGR reporter mRNA; actives raise or lower the signal
Summary of the method: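 HepG2, transient MRTU transfection (cis promoters), 24 h compound. RNA → RT (oligo-dT) → PCR → 6-FAM labelling → HpaI cut → CE fluorescence. Bidirectional fit, DMSO baseline.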

[14] = ATG_M_19_CIS: Attagene CIS-FACTORIAL HepG2 Assay for M19 Transcription Factor (Internal Marker) (AID 2282939); conditions: HepG2 Attagene CIS-FACTORIAL M19 internal marker reporter; actives raise or lower the signal
Summary of the method: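 HepG2, MRTU transient transfection, 24 h dosing. Total RNA → RT-PCR → 6-FAM primer extension → HpaI digest → CE fluorescence. Bidirectional curve fit, DMSO negative control.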

[15] = ATG_Ets_CIS: Attagene CIS-FACTORIAL HepG2 Assay for human Erythroblast Transformation Specific (ETS) (AID 2282941); conditions: HepG2 ETS cis-reporter transcription, actives raise or lower the signal
Summary of the method: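 Endogenous transcription factor activity read as reporter mRNA via RT-PCR and capillary electrophoresis, with gain or loss fitted bidirectionally against DMSO. Human HepG2 liver cells, transiently transfected CIS reporter constructs, 24 h exposure.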

[16] = ATG_FoxO_CIS: Attagene CIS-FACTORIAL HepG2 Assay for human Forkhead box O (FoxO) (AID 2282943); conditions: HepG2 Attagene cis-reporter, FoxO element, mRNA; actives raise or lower the signal
Summary of the method: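 Read-out: fluorescence of 6-FAM-labelled reporter cDNA fragments resolved by capillary electrophoresis. Transiently transfected HepG2 cells were dosed for 24 h; activity fitted in both directions relative to DMSO controls.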

[17] = ATG_GATA_CIS: Attagene CIS-FACTORIAL HepG2 Assay for human GATA Binding Protein (AID 2282944); conditions: HepG2 GATA cis-element reporter, Attagene multiplex mRNA; actives raise or lower the signal
Summary of the method: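 Cells: HepG2, transiently transfected with cis-regulated reporter transcription units. Exposure: 24 h. Detection: RT-PCR plus capillary electrophoresis of FAM-labeled fragments. Analysis: bidirectional, DMSO as baseline.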

[18] = target: Hepatocyte nuclear factor 3-beta (Homo sapiens) (UniProt Q9Y261); assay: ATG_FoxA2_CIS: Attagene CIS-FACTORIAL HepG2 Assay for human Forkhead box A2 (FOXA2) (AID 2282942); conditions: HepG2 cis-reporter transcription factor activity, 24 h; actives raise or lower the signal
Summary of the method: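 Cells: HepG2, transient multiplex reporter transfection. Exposure 24 h. Detection: reporter-specific RT-PCR, fluorescent labelling, restriction digest, capillary electrophoresis. Analysis: bidirectional curve fit, DMSO as negative control.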

[19] = ATG_ERE_CIS: Attagene CIS-FACTORIAL HepG2 Assay for Estrogen Response Element (ERE) (AID 2282940); conditions: HepG2 ERE cis-reporter, Attagene RNA transcript; actives raise or lower the signal
Summary of the method: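 After a 24 h chemical treatment, RNA from reporter-transfected HepG2 cells is reverse-transcribed, PCR-amplified and fluorescently labelled. Fragments separated by capillary electrophoresis give reporter signal; DMSO serves as negative control.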

[20] = ATG_DR4_LXR_CIS: Attagene CIS-FACTORIAL HepG2 Assay for human Liver X Receptor (LXR), DR4 submotif (AID 2282929); conditions: HepG2 Attagene DR4 cis-reporter, mRNA transcription; actives raise or lower the signal
Summary of the method: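 Endogenous factor activity at a DR4 cis-element is read as reporter mRNA in transiently transfected HepG2 cells. Exposure lasts 24 h; transcripts are amplified, fluorescently labelled and sized by capillary electrophoresis, with DMSO as baseline.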

Sequence of Hepatocyte nuclear factor 3-beta (Homo sapiens) (Q9Y261 whole entry, looked up): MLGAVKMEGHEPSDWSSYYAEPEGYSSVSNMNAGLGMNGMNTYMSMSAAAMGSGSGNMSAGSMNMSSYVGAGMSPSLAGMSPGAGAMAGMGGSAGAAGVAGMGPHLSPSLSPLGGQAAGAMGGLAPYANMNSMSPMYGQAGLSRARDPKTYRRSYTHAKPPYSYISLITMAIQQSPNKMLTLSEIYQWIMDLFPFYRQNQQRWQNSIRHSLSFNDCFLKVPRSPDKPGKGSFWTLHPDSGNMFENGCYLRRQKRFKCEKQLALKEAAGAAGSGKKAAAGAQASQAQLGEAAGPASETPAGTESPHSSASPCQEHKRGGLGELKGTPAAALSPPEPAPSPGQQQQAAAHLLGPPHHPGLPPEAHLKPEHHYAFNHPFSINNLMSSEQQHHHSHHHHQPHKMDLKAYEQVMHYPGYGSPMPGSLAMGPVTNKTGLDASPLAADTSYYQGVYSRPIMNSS
Sequence of Aryl hydrocarbon receptor (Homo sapiens) (P35869 whole entry, looked up): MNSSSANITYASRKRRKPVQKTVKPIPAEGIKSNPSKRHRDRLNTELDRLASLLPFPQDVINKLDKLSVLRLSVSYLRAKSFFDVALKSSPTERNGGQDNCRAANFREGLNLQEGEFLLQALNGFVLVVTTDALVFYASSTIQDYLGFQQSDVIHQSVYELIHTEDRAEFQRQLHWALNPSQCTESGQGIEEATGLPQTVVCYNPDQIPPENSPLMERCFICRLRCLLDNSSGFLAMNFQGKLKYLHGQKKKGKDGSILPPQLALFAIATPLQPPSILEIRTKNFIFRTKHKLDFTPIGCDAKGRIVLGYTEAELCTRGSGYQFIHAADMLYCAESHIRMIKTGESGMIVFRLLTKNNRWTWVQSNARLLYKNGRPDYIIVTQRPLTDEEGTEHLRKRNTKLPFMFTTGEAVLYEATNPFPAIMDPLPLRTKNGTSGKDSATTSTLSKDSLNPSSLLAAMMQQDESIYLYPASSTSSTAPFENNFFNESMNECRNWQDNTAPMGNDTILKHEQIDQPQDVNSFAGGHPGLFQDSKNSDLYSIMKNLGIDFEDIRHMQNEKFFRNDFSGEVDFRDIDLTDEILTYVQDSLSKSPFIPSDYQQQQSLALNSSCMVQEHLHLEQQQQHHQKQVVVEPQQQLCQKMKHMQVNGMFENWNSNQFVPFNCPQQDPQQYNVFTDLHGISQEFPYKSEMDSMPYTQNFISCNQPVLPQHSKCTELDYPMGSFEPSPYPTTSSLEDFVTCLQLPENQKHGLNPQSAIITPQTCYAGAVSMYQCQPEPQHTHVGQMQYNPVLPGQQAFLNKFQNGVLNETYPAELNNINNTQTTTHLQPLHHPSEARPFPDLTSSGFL
Sequence of CCAAT/enhancer-binding protein beta (Homo sapiens) (P17676 whole entry, looked up): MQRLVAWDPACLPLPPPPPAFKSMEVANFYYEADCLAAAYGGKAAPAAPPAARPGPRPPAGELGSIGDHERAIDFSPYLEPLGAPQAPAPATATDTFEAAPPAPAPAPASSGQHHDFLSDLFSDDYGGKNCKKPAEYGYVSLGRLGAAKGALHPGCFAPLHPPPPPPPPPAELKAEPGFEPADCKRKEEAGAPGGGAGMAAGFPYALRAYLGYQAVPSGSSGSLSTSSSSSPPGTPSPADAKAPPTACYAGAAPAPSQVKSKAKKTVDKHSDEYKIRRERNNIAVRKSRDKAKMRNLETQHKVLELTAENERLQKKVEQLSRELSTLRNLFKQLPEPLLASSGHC
Sequence of Retinoic acid receptor alpha (Homo sapiens) (P10276 whole entry, looked up): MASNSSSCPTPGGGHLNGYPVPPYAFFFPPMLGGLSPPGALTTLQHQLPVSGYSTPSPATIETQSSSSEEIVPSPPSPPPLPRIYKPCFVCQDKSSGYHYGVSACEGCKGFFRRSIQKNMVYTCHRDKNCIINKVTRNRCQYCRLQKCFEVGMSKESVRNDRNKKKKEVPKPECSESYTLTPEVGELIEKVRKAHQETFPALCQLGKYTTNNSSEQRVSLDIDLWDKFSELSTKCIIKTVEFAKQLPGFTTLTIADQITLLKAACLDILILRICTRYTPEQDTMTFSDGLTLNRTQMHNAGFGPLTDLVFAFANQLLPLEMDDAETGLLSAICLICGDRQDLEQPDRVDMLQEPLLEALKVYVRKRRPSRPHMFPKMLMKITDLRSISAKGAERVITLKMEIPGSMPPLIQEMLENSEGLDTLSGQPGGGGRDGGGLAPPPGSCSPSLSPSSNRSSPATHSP
Sequence of Transcription factor E2F1 (Homo sapiens) (Q01094 whole entry, looked up): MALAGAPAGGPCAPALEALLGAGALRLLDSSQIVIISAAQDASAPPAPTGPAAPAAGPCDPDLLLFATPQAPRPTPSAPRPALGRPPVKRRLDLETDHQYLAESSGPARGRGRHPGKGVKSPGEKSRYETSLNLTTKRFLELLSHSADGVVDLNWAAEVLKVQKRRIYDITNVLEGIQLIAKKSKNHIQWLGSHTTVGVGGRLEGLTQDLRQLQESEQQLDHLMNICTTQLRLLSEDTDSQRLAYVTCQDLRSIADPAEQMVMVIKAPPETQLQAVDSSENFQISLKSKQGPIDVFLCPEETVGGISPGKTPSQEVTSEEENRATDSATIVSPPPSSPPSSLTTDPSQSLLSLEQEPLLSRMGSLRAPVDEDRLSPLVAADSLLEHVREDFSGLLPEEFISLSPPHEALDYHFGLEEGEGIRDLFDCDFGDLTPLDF

## Nc1cc([N+](=O)[O-])cc(Cl)c1O
[1]
  outcome: inactive
[2]
  outcome: inactive
[3]
  outcome: inactive
[4]
  outcome: inactive
[5]
  outcome: inactive
[6]
  outcome: inactive
[7]
  outcome: inactive
[8]
  outcome: inactive
[9]
  outcome: inactive
[10]
  outcome: inactive
[11]
  outcome: inactive
[12]
  outcome: inactive
[13]
  outcome: inactive
[14]
  outcome: inactive
[15]
  outcome: inactive
[16]
  outcome: inactive
[17]
  outcome: inactive

## CCCCOC(=O)C(C)O (centres undefined)
[1]
  outcome: inactive
[2]
  outcome: inactive
[3]
  outcome: inactive
[4]
  outcome: inactive
[5]
  outcome: inactive
[6]
  outcome: inactive
[7]
  outcome: inactive
[8]
  outcome: inactive
[9]
  outcome: inactive
[10]
  outcome: inactive
[12]
  outcome: inactive
[13]
  outcome: inactive
[14]
  outcome: inactive
[15]
  outcome: inactive
[18]
  outcome: inactive
[16]
  outcome: inactive
[17]
  outcome: inactive

## O=c1cccc[nH]1
[1]
  outcome: inactive
[2]
  outcome: inactive
[3]
  outcome: inactive
[4]
  outcome: inactive
[5]
  outcome: inactive
[6]
  outcome: inactive
[7]
  outcome: inactive
[8]
  outcome: inactive
[9]
  outcome: inactive
[10]
  outcome: inactive
[11]
  outcome: inactive
[12]
  outcome: inactive
[13]
  outcome: inactive
[14]
  outcome: inactive
[19]
  outcome: inactive
[15]
  outcome: inactive
[18]
  outcome: inactive
[16]
  outcome: inactive
[17]
  outcome: inactive

## O=C1OC(=O)c2ccc3c4c(ccc1c24)C(=O)OC3=O
[1]
  AC50: 0.0537 µM (active)
[2]
  outcome: inactive
[3]
  outcome: inactive
[4]
  outcome: inactive
[5]
  outcome: inactive
[6]
  outcome: inactive
[7]
  outcome: inactive
[8]
  outcome: inactive
[9]
  outcome: inactive
[10]
  outcome: inactive
[11]
  outcome: inactive
[12]
  outcome: inactive
[13]
  outcome: inactive
[14]
  outcome: inactive
[19]
  outcome: inactive
[15]
  outcome: inactive
[18]
  outcome: inactive
[16]
  outcome: inactive
[17]
  outcome: inactive

## CCC(Cc1c(I)cc(I)c(N)c1I)C(=O)O (centres undefined)
[1]
  AC50: 15.5 µM (active)
[2]
  outcome: inactive
[3]
  outcome: inactive
[20]
  outcome: inactive
[6]
  AC50: 64.6 µM (active)
[7]
  outcome: inactive
[8]
  outcome: inactive
[9]
  outcome: inactive
[10]
  outcome: inactive
[12]
  outcome: inactive
[13]
  outcome: inactive
[14]
  outcome: inactive
[19]
  AC50: 4.54 µM (active)
[15]
  outcome: inactive
[18]
  outcome: inactive
[16]
  outcome: inactive
[17]
  outcome: inactive

## O=C(c1ccccc1)c1ccc(O)cc1O
[1]
  AC50: 1.88 µM (active)
[2]
  outcome: inactive
[3]
  outcome: inactive
[6]
  outcome: inactive
[7]
  outcome: inactive
[8]
  outcome: inactive
[9]
  outcome: inactive
[10]
  outcome: inactive
[11]
  outcome: inactive
[12]
  outcome: inactive
[13]
  outcome: inactive
[14]
  outcome: inactive
[19]
  AC50: 1.72 µM (active)
[15]
  outcome: inactive
[16]
  outcome: inactive
[17]
  outcome: inactive

## COc1ccccc1C=O
[1]
  outcome: inactive
[2]
  outcome: inactive
[3]
  outcome: inactive
[20]
  outcome: inactive
[5]
  outcome: inactive
[6]
  outcome: inactive
[7]
  outcome: inactive
[8]
  outcome: inactive
[9]
  outcome: inactive
[10]
  outcome: inactive
[12]
  outcome: inactive
[13]
  outcome: inactive
[14]
  outcome: inactive
[19]
  outcome: inactive
[15]
  outcome: inactive
[16]
  outcome: inactive
[17]
  outcome: inactive

## CSc1ccc(Cl)cc1
[1]
  outcome: inactive
[2]
  outcome: inactive
[3]
  outcome: inactive
[20]
  outcome: inactive
[5]
  outcome: inactive
[6]
  outcome: inactive
[7]
  outcome: inactive
[8]
  outcome: inactive
[9]
  outcome: inactive
[10]
  outcome: inactive
[12]
  outcome: inactive
[13]
  outcome: inactive
[14]
  outcome: inactive
[19]
  outcome: inactive
[15]
  outcome: inactive
[16]
  outcome: inactive
[17]
  outcome: inactive
